Measured values taken from the supplement of paper PMC11732987, “Enantioselective OTUD7B fragment discovery through chemoproteomics screening and high-throughput optimisation” (Communications Chemistry, 2025).

Columns and labels:
Experiment in all cases: log2 ratio of Biotin-Ahx-Ub-VS probe labelling (fragment/DMSO); higher = less target engagement (more negative = stronger competition), active = hit call of the paper (q ≤ 0.05, log2 ratio ≤ -1)
Settings in all cases: compound concentration: 200 uM; treatment time: 3 h
USP34 = USP34 (UniProt Q70CQ2)
Chain of USP34 (Q70CQ2 whole entry, the tested form may be a part): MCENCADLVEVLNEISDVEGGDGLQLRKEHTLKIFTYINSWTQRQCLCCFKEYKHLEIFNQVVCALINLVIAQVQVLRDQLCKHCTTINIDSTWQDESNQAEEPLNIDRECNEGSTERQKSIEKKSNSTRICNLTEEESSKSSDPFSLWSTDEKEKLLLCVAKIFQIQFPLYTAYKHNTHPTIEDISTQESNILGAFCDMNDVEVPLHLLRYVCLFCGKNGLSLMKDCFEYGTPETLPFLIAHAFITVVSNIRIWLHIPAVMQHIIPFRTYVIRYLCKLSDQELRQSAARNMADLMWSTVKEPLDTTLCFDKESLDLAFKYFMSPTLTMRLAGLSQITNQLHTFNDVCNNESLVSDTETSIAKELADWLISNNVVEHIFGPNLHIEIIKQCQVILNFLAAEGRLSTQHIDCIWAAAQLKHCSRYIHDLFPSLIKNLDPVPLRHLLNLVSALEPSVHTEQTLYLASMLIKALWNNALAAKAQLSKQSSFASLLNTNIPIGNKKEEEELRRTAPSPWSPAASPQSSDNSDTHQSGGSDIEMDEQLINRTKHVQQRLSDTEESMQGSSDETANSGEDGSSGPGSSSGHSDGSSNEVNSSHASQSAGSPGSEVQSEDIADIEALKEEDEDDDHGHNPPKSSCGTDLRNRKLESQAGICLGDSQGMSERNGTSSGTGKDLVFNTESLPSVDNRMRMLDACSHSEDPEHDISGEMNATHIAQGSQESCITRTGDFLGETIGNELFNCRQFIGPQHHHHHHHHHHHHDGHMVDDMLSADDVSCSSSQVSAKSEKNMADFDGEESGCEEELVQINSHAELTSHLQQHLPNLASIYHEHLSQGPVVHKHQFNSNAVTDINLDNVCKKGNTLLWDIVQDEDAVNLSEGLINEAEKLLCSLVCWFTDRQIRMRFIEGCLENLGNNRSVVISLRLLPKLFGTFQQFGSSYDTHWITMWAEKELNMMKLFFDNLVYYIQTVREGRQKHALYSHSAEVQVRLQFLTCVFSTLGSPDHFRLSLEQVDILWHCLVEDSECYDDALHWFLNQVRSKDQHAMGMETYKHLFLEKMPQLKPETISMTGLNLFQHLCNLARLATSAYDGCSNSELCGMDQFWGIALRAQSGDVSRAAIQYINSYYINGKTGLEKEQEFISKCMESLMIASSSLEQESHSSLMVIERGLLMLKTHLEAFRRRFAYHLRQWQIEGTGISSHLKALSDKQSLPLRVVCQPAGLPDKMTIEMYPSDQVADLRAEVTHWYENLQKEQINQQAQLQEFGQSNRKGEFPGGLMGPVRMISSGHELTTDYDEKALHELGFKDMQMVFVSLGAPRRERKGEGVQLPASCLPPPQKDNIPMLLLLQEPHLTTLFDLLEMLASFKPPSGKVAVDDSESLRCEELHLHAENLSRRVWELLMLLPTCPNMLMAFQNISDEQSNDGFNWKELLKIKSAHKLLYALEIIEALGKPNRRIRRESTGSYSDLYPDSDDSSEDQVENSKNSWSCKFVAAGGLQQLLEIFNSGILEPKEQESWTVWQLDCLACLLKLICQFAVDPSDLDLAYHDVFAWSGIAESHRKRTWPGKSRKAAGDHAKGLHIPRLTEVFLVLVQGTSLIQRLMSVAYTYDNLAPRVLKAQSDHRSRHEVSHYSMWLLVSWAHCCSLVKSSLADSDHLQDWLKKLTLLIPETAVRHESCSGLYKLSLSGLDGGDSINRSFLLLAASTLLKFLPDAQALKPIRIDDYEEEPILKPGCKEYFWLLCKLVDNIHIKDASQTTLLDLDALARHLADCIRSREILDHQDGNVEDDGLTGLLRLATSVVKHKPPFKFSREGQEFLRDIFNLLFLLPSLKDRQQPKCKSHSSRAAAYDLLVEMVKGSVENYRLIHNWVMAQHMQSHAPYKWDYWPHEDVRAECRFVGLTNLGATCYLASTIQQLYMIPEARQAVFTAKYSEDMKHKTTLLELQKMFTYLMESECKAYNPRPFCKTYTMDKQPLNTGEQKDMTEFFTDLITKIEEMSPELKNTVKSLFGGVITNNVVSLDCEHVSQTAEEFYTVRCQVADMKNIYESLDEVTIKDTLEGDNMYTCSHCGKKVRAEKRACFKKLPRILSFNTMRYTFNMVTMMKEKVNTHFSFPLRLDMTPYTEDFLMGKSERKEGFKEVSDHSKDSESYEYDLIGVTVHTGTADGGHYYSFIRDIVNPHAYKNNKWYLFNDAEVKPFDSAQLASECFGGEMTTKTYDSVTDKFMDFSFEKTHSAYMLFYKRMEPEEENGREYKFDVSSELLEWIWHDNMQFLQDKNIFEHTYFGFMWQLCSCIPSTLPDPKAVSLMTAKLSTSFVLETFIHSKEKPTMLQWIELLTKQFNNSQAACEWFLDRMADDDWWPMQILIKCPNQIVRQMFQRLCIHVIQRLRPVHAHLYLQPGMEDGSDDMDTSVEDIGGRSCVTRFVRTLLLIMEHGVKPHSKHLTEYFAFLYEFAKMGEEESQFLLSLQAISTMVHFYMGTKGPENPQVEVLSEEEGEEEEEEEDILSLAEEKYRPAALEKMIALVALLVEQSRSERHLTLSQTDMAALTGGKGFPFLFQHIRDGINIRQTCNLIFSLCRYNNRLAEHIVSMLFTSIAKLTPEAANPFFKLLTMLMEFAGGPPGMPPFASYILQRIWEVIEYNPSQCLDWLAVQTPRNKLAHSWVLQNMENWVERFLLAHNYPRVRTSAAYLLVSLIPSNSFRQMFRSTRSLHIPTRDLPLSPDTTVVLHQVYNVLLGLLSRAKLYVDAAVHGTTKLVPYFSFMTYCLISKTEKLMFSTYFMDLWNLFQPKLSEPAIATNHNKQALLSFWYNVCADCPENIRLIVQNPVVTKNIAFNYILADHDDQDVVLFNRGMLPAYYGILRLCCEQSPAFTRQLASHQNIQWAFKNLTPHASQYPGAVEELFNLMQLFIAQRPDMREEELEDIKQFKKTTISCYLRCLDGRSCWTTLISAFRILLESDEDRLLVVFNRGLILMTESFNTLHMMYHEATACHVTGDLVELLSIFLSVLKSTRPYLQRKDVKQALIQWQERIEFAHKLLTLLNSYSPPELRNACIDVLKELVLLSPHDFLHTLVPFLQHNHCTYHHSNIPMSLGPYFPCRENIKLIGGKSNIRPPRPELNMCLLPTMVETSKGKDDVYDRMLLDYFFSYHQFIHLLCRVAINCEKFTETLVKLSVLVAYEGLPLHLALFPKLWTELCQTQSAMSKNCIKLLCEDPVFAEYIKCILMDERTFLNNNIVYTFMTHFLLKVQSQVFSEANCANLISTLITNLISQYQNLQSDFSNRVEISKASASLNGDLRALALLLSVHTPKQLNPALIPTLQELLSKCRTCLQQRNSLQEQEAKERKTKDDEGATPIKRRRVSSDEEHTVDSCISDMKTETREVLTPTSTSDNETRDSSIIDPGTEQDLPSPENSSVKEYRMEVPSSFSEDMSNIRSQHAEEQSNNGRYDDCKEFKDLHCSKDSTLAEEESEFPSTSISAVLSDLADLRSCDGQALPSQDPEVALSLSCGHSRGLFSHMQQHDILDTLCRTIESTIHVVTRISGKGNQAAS
Method in brief: (§1)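 Global-median-normalised Spectronaut label-free quantities were compared by unpaired t-test, and values are average log2 ratios of fragment over vehicle. Only proteins with ≥2 unique peptides were used. HEK293T lysate (495 µg per sample) was treated in triplicate with fragment at 200 µM or vehicle for 3 h and then with Biotin-Ahx-Ub-VS at 0.5 µM final for 1 h. Labelled DUBs were then NeutrAvidin-enriched, digested with LysC and trypsin, and run by diaPASEF LC-MS/MS.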

USP36 = target: T1, USP36 (UniProt Q9P275)
T1 sequence (whole entry): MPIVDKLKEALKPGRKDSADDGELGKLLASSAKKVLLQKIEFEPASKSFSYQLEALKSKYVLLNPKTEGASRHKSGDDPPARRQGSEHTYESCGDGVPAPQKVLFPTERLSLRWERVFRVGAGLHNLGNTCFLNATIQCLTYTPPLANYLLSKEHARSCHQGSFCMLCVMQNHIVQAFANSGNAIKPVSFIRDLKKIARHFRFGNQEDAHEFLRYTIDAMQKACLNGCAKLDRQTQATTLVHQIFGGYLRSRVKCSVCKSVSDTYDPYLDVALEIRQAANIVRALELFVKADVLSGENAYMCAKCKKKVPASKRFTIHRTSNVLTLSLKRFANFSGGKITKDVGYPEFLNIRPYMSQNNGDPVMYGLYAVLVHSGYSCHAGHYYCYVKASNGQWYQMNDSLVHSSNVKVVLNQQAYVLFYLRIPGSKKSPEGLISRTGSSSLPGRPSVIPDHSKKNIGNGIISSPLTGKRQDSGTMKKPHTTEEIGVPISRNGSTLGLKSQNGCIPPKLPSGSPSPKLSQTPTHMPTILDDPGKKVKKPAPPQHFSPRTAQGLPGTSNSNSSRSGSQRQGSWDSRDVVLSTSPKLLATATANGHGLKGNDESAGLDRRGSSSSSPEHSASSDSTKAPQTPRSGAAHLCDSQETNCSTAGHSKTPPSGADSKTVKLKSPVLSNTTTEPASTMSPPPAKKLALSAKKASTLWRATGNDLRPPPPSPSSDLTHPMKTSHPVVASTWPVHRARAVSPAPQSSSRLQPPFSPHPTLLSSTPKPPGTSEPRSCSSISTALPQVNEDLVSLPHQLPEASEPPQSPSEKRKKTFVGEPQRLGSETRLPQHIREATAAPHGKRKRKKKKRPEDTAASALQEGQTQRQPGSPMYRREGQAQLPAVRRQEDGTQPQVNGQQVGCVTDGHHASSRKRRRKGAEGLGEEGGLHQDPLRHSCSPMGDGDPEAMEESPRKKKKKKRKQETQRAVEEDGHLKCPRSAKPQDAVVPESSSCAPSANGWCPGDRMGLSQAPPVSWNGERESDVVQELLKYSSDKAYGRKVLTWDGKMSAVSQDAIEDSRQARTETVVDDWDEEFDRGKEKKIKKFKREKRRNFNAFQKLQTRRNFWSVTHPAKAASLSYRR
Method in brief: as §1

USP38 = target: T2, USP38 (UniProt Q8NB14)
T2 sequence (whole entry): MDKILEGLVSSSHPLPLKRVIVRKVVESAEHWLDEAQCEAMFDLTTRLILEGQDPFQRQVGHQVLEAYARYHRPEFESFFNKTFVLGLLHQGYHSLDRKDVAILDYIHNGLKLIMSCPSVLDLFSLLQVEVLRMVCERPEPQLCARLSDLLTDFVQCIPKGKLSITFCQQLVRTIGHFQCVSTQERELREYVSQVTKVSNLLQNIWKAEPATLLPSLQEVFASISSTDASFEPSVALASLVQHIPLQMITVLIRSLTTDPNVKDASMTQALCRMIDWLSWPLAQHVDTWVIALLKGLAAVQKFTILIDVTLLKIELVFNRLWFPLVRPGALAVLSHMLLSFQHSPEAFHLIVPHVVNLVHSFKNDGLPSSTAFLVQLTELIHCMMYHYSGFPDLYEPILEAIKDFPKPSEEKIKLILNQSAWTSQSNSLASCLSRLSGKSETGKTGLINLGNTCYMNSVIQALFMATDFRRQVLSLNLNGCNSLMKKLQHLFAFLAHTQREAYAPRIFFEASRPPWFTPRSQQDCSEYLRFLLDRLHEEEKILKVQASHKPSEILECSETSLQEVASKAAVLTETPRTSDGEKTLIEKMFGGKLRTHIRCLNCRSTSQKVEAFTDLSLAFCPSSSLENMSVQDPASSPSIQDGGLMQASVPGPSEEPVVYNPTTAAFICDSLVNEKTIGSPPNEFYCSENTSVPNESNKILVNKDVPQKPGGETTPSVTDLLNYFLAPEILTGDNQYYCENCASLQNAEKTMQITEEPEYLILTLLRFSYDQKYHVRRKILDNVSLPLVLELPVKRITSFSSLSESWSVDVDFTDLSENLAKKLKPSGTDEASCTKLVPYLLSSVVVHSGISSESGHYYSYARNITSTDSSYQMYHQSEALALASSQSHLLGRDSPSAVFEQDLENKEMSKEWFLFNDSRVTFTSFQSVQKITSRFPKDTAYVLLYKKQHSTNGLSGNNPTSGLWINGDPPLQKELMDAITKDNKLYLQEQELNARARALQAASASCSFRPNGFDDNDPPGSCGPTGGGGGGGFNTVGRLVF
Method in brief: as §1

USP39 = target: T3, USP39 (UniProt Q53GS9)
T3 sequence (whole entry): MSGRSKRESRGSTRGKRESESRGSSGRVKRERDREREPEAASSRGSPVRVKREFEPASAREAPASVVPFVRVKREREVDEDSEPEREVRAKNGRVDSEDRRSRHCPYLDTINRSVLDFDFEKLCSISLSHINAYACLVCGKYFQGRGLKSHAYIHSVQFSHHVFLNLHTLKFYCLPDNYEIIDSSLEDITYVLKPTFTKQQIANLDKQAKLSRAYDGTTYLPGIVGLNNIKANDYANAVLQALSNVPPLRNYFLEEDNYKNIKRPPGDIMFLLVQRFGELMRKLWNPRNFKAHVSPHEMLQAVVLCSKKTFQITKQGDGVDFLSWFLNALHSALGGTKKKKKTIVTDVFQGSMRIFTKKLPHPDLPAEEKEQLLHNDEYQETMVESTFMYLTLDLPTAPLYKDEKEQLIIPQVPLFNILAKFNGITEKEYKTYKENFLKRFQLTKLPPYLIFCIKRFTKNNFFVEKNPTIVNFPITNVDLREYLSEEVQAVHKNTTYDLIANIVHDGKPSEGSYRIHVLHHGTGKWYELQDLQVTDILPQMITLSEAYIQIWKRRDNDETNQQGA
Method in brief: as §1

USP4 = target: T4, USP4 (UniProt Q13107)
T4 sequence (whole entry): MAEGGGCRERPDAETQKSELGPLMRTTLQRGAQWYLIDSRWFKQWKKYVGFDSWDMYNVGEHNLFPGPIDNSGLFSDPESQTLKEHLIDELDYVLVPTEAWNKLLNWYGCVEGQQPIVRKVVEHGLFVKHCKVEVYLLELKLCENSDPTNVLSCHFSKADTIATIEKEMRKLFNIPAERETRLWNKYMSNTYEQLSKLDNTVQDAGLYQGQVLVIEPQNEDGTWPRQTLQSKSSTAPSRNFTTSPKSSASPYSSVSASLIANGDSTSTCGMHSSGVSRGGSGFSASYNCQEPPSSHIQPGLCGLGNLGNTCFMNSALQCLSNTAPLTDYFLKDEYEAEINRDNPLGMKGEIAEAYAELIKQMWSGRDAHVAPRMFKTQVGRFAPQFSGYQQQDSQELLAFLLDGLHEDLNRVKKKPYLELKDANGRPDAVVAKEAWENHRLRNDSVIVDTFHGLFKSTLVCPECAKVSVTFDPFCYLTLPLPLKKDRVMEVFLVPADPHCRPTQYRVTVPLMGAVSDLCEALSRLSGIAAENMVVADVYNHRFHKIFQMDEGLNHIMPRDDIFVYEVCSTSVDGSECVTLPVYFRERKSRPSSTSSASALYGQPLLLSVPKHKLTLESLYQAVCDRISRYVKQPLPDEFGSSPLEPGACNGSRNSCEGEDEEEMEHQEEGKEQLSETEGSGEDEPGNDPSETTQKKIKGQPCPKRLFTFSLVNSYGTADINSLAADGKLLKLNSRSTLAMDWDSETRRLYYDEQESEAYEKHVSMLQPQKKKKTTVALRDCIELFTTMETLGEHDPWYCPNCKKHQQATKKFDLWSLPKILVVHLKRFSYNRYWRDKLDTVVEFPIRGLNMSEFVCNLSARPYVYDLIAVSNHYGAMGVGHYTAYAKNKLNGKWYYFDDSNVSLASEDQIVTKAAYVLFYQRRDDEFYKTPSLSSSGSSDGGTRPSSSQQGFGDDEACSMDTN
Method in brief: as §1

Measured: log2 ratio of Biotin-Ahx-Ub-VS probe labelling

O=C(CCl)Nc1cc(Cl)ccc1-n1cncn1
inactive: USP34 -0.448 | USP36 -0.325 | USP38 -0.932 | USP39 0.142 | USP4 -0.712
